Consider 14 molecules from PMC12136788.

To fix the notation:
T1: UNK ZnF1-3 (human, UniProt Q9C0B0 31-174)
T1 sequence: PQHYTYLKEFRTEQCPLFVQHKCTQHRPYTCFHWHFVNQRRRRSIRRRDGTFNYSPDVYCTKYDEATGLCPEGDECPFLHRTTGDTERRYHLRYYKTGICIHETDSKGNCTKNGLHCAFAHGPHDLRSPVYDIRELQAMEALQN

B1: chrX:140365796:140365797:-_ENSMUSG00000031285_ENSMUST00000033642|mus_mus|mus_mus_mus_hu_False|8_58 (ssRNA)
RNA: GGGAGUUCUACAGUCCGACGAUCCUUCUCAUUACUCAGUGCCUGCAAGGUUCUGGUUCGGUAGAAGCUACAGUGGGCACUAUGAGUGGGGCUAGGCAACCCAUUCAUCCGGGAGCCUCGCAUGUUCCUAGAUGCUUUAUCUCUCAACAGAGGAUUGAGCAUCA
B2: chr3:10015032:10015033:+_ENSMUSG00000027533_ENSMUST00000029046|mus_mus|mus_mus_mus_hu_True|1_38 (ssRNA)
RNA: GGGAGUUCUACAGUCCGACGAUCGUUUUUACCAUCACAAGUGAUGAUACAAUCUGGCUUGGCCAUUGCGCCCAUUUUUCGCAAAGCUAUUCCCACUCCUAGCUCUUUCAUGUAUUCAUCAAAGCCUUUGCUGUCCAUCAGGCGCAACAGAGGAUUGAGCAUCA
B3: chr4:6320793:6320794:+_ENSMUSG00000028249_ENSMUST00000103008|mus_mus|FALSE|FALSE (ssRNA)
RNA: GGGAGUUCUACAGUCCGACGAUCAGUAGGCAUGAUUGUGAUGGUAACCACAGUCCCAGCUGUUGACAGUAUAUCUGCAAUCUGAGCAUCCUUCAAGCCAAUGACGUUCUGUCCGUUGAUCUCACAGAUGUGGUGAUCAGUGAGCAACAGAGGAUUGAGCAUCA
B4: chr22:42024162:42024163:+_ENSG00000196419_ENST00000405878|hu_hu|FALSE|FALSE (ssRNA)
RNA: GGGAGUUCUACAGUCCGACGAUCCUCAUCUUCACUCUGAGAUUCAAACAUAGCCUUGGAGGCAUCAACCAAAAAAAUCAAACUAUCUCUUCCUGAAUAUUUAUAGUCUCCACUUGCUUCAAGGUUCUCUUCUUGUUCUUCCUCCAACAGAGGAUUGAGCAUCA
B5: chr2:202488911:202488912:-_ENSG00000155755_ENST00000286196|hu_hu|FALSE|FALSE (ssRNA)
RNA: GGGAGUUCUACAGUCCGACGAUCUUUUAACAUUUUUCAUAAUAUUGAGAGAUGUUUCAGUAUUAUAUAAUCAAAAAAUCUAUUACAAAUACACAUGUAUACAUCUUAUAAAAAUACAUUUAAAAACAAAAAUGGGACAAAUACCAACAGAGGAUUGAGCAUCA
B6: chr3:142455598:142455599:-_ENSMUSG00000004591_ENSMUST00000043812|mus_mus|FALSE|FALSE (ssRNA)
RNA: GGGAGUUCUACAGUCCGACGAUCGUAGAGCAUUUGAUCAAAUUAUUUGUGAGACUUUUGAGGUACAGCUUUAGUGUUAUAAUAACUUUUUAUAAAAUAUAGACUGUUUUAUCAAAAAUAUUUAUACAUUCUGUUACAAUAUAUCAACAGAGGAUUGAGCAUCA
B7: chr20:57609950:57609951:-_ENSG00000101166_ENST00000355937|hu_hu|FALSE|FALSE (ssRNA)
RNA: GGGAGUUCUACAGUCCGACGAUCUGUUUUGAUCAAGUCACAUAGCCUUACACCAACUUAUCAAAAAAAAAAAAAAAAAAACUACCCAAAAUAUAGUUGUAUUUUUAAAAUAACAAAUAAAUAUAUAGUCAGUUUGGAGAGACCCAACAGAGGAUUGAGCAUCA
B8: chr7:135612270:135612271:-_ENSG00000105887_ENST00000393085|hu_mus|hu_hu_hu_mus_False|8_18 (ssRNA)
RNA: GGGAGUUCUACAGUCCGACGAUCGUUUUUUUCUGAGAUGUUAAAUAGUACUUCAGUGGAAAACAAAACUUAACCUUUUAUUAAUGCGUGUUGUACCAAAAGCAGACAUUUUAGCUUGCUUCCUUUACUCAAAAUAUCAUUAAGCAACAGAGGAUUGAGCAUCA
B9: chr2:174291214:174291215:-_ENSMUSG00000016257_ENSMUST00000016401|mus_hu|motif|central (ssRNA)
RNA: GGGAGUUCUACAGUCCGACGAUCUUGAUCAAGUCACAUAGCCUUACACCAACUUAUCAAAAAAAAAAAAAAAAAAACGGCCCAAAAUAUAGUUGUAUUUUUAAAAUAACAAAUAAAUAUAUAGUCAGUUUGGAGAGACCUGGACAACAGAGGAUUGAGCAUCA
B10: chr2:174291214:174291215:-_ENSMUSG00000016257_ENSMUST00000016401|mus_hu|FALSE|FALSE (ssRNA)
RNA: B9 RNA with G78U, G79A
B11: 60597838_60597958_3500_3pUTR_ENSMUSG00000049323_ENSMUST00000056907|mouse|control|control (ssRNA)
RNA: GGGAGUUCUACAGUCCGACGAUCUUUUUGGGAGCUACUUCCUUAAUGAACCAGGAGCAGCUGCUACUGUCCUUCUGGAGGGCCAUGUGCCACCUCUGCUCAGCCCACAUCACACACUGCCCAGGGCUAUGUUGCAACUAUAACCAACAGAGGAUUGAGCAUCA
B12: chr17:45757878:45757879:+_ENSG00000108424_ENST00000290158|hu_hu|FALSE|FALSE (ssRNA)
RNA: GGGAGUUCUACAGUCCGACGAUCUGGCCUAGCUUCUACUAAUUUCAGUACAUCCUUCCCAAAUGCUGUACAUAAGUCCCCUAUUAGUCCAGCAGCACAAGCUACUACUCCAUCUGUGUGAUCCUCAUCUCCAGCAAUGUGGUCCAACAGAGGAUUGAGCAUCA
B13: chr19:16452684:16452685:+_ENSMUSG00000024639_ENSMUST00000025541|perfect_dup|FALSE|FALSE (ssRNA)
RNA: GGGAGUUCUACAGUCCGACGAUCGUUUAAGAACAGAAUCACAGAGGAGUUCUGGAACCAGGGGUAGGUGAUAAUUGUUCUAAAGAGUGCUUUGCUCUCCUCCAUGCGGUUCUCAUUGUCUGACUCCACAAGAACUUGAUCAUACAACAGAGGAUUGAGCAUCA
B14: chr5:128448638:128448639:+_ENSG00000066583_ENST00000173527|hu_mus|hu_hu_hu_mus_False|98_98 (ssRNA)
RNA: GGGAGUUCUACAGUCCGACGAUCGGCACUCGCCUUAAUUAGAUUCUGAAUUUCCUUGAACUUCGGGUGGUCUUUGUCAGCCACCAGCUGUAGGAGGACAGCCUCACUAGUGGUCACGAUGAUCCCAGUGCGGGCAAGACGCUCCAACAGAGGAUUGAGCAUCA

Residue numbers refer to the chain shown, from its start. Whole data set: some 24,000 sequences, median “enrichment r” near 0.99, cut for the highest 2% near 3.7. Many of the other results were omitted from the sample, so the highest values are more common in it than they were.

The target of the assay is T1, UNK ZnF1-3. The assay can be described thus: nsRBNS (natural sequence RNA bind-n-seq); RBNS binding buffer (assumed for nsRBNS): 25 mM Tris pH 7.5, 150 mM KCl, 3 mM MgCl2, 0.01% Triton X-100, 500 ug/ml BSA, 20 U/ml SUPERase-In, 4 C; UNK is unkempt and MSI1 is Musashi-1; names of the RNAs are library labels; protein concentration not given here; high values mean tight binding.
The molecule B1 displayed a binding signal of 0.475 enrichment R.

As for B2, the binding signal came to 0.702 enrichment R.

B3 gave a binding signal of 0.725 enrichment R.

B4 returned a binding signal of 1.1 enrichment R.

In turn, B5 yielded a binding signal of 1.78 enrichment R.

Molecule B6 gave a binding signal of 0.537 enrichment R.

B7 had a binding signal of 5.71 enrichment R.

In the case of B8, the binding signal worked out at 0.545 enrichment R.

Consider B9, for which the binding signal worked out at 8.06 enrichment R.

B10 displayed a binding signal of 7.95 enrichment R.

Regarding B11, the binding signal came to 0.845 enrichment R.

For B12, the binding signal amounted to 1.02 enrichment R.

With B13, the binding signal was found to be 0.726 enrichment R.

With B14, the binding signal came out at 0.728 enrichment R.
